In PubChem BioAssay (NCATS):
Results filed as inconclusive are left out. Activity calls are given as the source filed them. Unless noted, calls follow the shape of the dose curve; as a rule, active = well fitted curve in the direction sought with a large enough effect; inconclusive = small, poorly fitted or top-dose-only effect, or another doubt; inactive = no such curve, though single readings can be large; an effect the other way counts as inactive or inconclusive.

How the values were obtained:
[1] = qHTS of pediatric cancer cell lines to identify multiple opportunities for drug repurposing: Primary screen for TC32 cells (AID 1347089); also: nearly all actives have a fitted effect of over 60% in size
How it was run: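 Measured quantity: luminescence from CellTiter-Glo, reflecting metabolically active TC32 cells following 48 h of compound. Curves came straight from multi-point titrations, with 8 or 11 points in primary and 11 in confirmatory screening.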

[2] = qHTS of pediatric cancer cell lines to identify multiple opportunities for drug repurposing: Primary screen for DAOY cells (AID 1347090); also: series mostly up to about 46 µM; nearly all actives have a fitted effect of over 55% in size
How it was run: (§1)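 Eight- or eleven-point concentration series, 48 h treatment at 37 degrees C in growth media; readout CellTiter-Glo luminescence. Potency and efficacy were taken from the concentration-response curves.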

[3] = qHTS of pediatric cancer cell lines to identify multiple opportunities for drug repurposing: Primary screen for SJ-GBM2 cells (AID 1347091)
How it was run: as §1

[4] = qHTS of pediatric cancer cell lines to identify multiple opportunities for drug repurposing: Primary screen for A673 cells (AID 1347092); also: nearly all actives have a fitted effect of over 45% in size
How it was run: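 Cells are plated, rested 5 h, dosed by pintool, incubated 48 h, then lysed with CellTiter-Glo and read by luminescence. DMSO is the neutral control; bortezomib at 2.3 uM final is the positive control.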

[5] = qHTS of pediatric cancer cell lines to identify multiple opportunities for drug repurposing: Primary screen for SK-N-MC cells (AID 1347093); also: series mostly up to about 46 µM
How it was run: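 Metabolically active cells were quantified by ATP-dependent luminescence (CellTiter-Glo, 15 min at room temperature) following 48 h treatment. Cells had been plated at 500-1,000 per well and settled for 5 h beforehand.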

[6] = qHTS of pediatric cancer cell lines to identify multiple opportunities for drug repurposing: Primary screen for BT-37 cells (AID 1347094); also: series mostly up to about 57 µM
How it was run: (§2)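 ATP-based luminescence (CellTiter-Glo) quantifies viability after a 48-hour exposure. Compounds are dosed across 8 or 11 final concentrations; DMSO and 2.3 µM bortezomib serve as controls.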

[7] = qHTS of pediatric cancer cell lines to identify multiple opportunities for drug repurposing: Primary screen for NB-EBc1 cells (AID 1347095)
How it was run: as §2

[8] = qHTS of pediatric cancer cell lines to identify multiple opportunities for drug repurposing: Primary screen for U-2 OS cells (AID 1347096); also: nearly all actives have a fitted effect of over 50% in size
How it was run: (§3)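 Cells (500-1,000/well) in growth media were settled 5 h at 37 degrees C, then given compounds for 48 h. Viability was read as CellTiter-Glo luminescence. Primary runs used MIPE at 11 points (0.78 nM-46 µM) and NPC at 8 points (0.59 nM-46 µM); follow-ups used 11 points.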

[9] = qHTS of pediatric cancer cell lines to identify multiple opportunities for drug repurposing: Primary screen for Saos-2 cells (AID 1347097); also: nearly all actives have a fitted effect of over 40% in size
How it was run: as §2

[10] = qHTS of pediatric cancer cell lines to identify multiple opportunities for drug repurposing: Primary screen for SK-N-SH cells (AID 1347098);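 also: DMSO served as neutral control and bortezomib at 2.3 µM as positive control; nearly all actives have a fitted effect of over 65% in size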
How it was run: (§4)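 Cells (500-1,000/well) rested 5 h, then received compounds for 48 h; metabolically active cells were measured by CellTiter-Glo luminescence. Final concentrations spanned up to 46 µM (MIPE, 11-point) or 0.59 nM-46 µM (NPC, 8-point) in primary screens, 11-point in follow-ups.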

[11] = qHTS of pediatric cancer cell lines to identify multiple opportunities for drug repurposing: Primary screen for NB1643 cells (AID 1347099); also: nearly all actives have a fitted effect of over 50% in size
How it was run: as §2

[12] = qHTS of pediatric cancer cell lines to identify multiple opportunities for drug repurposing: Primary screen for LAN-5 cells (AID 1347100)
How it was run: as §3

[13] = qHTS of pediatric cancer cell lines to identify multiple opportunities for drug repurposing: Primary screen for BT-12 cells (AID 1347101); also: nearly all actives have a fitted effect of over 25% in size
How it was run: as §4

[14] = qHTS of pediatric cancer cell lines to identify multiple opportunities for drug repurposing: Primary screen for Rh18 cells (AID 1347102); also: nearly all actives have a fitted effect of over 65% in size
How it was run: as §3

[15] = qHTS of pediatric cancer cell lines to identify multiple opportunities for drug repurposing: Primary screen for OHS-50 cells (AID 1347103); also: nearly all actives have a fitted effect of over 40% in size
How it was run: as §4

[16] = qHTS of pediatric cancer cell lines to identify multiple opportunities for drug repurposing: Primary screen for RD cells (AID 1347104); also: nearly all actives have a fitted effect of over 55% in size
How it was run: as §2

[17] = biological target: T1, Tyrosine-protein phosphatase non-receptor type substrate 1 (Homo sapiens) + Leukocyte surface antigen CD47 (Homo sapiens) (UniProt P78324+Q08722); assay: CD47-SIRPalpha protein protein interaction - LANCE assay qHTS validation (AID 1347057; active = well fitted curve in the direction sought with a large enough effect in the signal ratio, with a control signal flat, not every such curve was filed as active; the % refers to the signal ratio; also: series mostly up to about 38 µM)
How it was run: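 Inhibition of soluble CD47/SIRPalpha ectodomain association by titrated compounds, measured as 665/615 nm time-resolved FRET ratio after sequential 30 min room-temperature incubations.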

[18] = biological target: T1, Tyrosine-protein phosphatase non-receptor type substrate 1 (Homo sapiens) + Leukocyte surface antigen CD47 (Homo sapiens); assay: CD47-SIRPalpha protein protein interaction - HTRF assay qHTS validation (AID 1347058; active = well fitted curve in the direction sought with a large enough effect in the signal ratio, not every such curve was filed as active; the % refers to the signal ratio; also: series mostly up to about 38 µM)
How it was run: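 Soluble extracellular domains (6His-CD47, Avi-tag-biotinylated SIRPalpha) in PBS pH 7.4 with 0.05% IGEPAL CA-630. Compounds were preincubated 30 min at RT with CD47 and anti-His-Eu, then SIRPalpha and SAV-XL665 were added. TR-FRET 665/615 ratio.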

[19] = biological target: T1, Tyrosine-protein phosphatase non-receptor type substrate 1 (Homo sapiens) + Leukocyte surface antigen CD47 (Homo sapiens); assay: CD47-SIRPalpha protein protein interaction - Alpha assay qHTS validation (AID 1347059);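 also: bead proximity luminescence from CD47 binding SIRPalpha after compound preincubation with SIRPalpha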
How it was run: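 In PBS (pH 7.4) with 0.05% IGEPAL CA-630, compound is preincubated with biotin-Avi-SIRPalpha ectodomain before His-CD47 ectodomain and affinity beads are added. Light-protected room-temperature incubations; AlphaScreen readout.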

[20] = biological target: Parathyroid hormone/parathyroid hormone-related peptide receptor (Homo sapiens) (UniProt Q03431); assay: qHTS for PTHR1 Agonists: Optimization Screen against the NCGC LOPAC library (AID 1347079);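 also: GloSensor cAMP luminescence in HEK-293 GP2 cells expressing human PTHR1 with IBMX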
How it was run: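 HEK-293 GP2 cells, PTHR1 + GloSensor cAMP; 3000 cells/well, o/n. Luciferin + IBMX 0.5mM each (stock), 1 hr 37C. Cpd titration, 1 hr 37C. Lum after 15 min RT. Ctrl M-PTH(1-15) top 10uM.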

Measured: Potency

T1 sequence (P78324 whole entry, looked up, the tested form may be a part): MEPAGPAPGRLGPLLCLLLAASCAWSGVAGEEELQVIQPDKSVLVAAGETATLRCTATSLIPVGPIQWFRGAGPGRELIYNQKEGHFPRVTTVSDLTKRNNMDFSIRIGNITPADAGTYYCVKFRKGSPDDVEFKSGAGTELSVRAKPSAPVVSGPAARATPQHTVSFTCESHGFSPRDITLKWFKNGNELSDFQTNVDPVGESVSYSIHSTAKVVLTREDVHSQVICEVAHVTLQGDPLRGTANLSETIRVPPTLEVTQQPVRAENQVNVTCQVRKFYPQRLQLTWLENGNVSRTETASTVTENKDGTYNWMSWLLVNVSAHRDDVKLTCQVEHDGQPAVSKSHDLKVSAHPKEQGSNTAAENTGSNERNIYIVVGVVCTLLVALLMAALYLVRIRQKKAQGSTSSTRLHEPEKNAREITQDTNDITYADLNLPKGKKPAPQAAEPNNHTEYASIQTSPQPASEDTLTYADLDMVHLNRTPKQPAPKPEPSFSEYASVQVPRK
T1 sequence (Q08722 whole entry, looked up, the tested form may be a part): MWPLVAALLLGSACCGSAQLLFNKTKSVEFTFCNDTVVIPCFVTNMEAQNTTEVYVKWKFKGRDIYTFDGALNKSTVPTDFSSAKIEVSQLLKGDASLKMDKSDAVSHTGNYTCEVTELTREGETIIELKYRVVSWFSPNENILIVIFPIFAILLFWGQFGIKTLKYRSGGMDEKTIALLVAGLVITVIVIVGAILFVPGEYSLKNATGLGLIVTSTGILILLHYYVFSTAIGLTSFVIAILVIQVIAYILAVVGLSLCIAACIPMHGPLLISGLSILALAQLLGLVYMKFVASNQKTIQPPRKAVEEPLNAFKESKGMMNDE
Parathyroid hormone/parathyroid hormone-related peptide receptor (Homo sapiens), sequence (Q03431 whole entry, looked up): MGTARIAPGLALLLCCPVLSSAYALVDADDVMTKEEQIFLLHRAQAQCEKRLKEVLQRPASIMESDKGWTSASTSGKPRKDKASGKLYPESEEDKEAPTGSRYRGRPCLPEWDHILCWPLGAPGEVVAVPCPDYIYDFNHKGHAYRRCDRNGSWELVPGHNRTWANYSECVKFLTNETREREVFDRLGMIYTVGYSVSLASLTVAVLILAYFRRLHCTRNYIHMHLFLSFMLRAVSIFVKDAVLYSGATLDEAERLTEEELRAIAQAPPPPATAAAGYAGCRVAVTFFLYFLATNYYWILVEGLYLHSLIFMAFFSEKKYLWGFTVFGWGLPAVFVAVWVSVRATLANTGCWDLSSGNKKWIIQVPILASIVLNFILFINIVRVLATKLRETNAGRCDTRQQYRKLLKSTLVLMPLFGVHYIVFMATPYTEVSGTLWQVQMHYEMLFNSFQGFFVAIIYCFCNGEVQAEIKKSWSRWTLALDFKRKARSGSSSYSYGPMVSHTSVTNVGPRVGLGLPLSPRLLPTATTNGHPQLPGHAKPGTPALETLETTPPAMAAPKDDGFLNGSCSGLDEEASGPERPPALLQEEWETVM

COc1ccc(-c2cc(C(F)F)nn2-c2ccc(S(N)(=O)=O)cc2)cc1F
not listed: [17] | [18] | [19] | [20]
inactive: all other assays above

Oc1ccccc1C=NCc1ccccc1
not listed: [15] | [17] | [18] | [19] | [20]
inactive: all other assays above

COc1ccc(C(=O)c2ccccc2)c(O)c1
not listed: [17] | [18] | [19] | [20]
inactive: all other assays above

CCCN(CCC)S(=O)(=O)c1ccc(C(=O)O)cc1
not listed: [17] | [18] | [19] | [20]
inactive: all other assays above

CN1CCN(C2=Nc3ccccc3Sc3ccc(Cl)cc32)CC1
not listed: [15] | [17] | [18] | [19] | [20]
inactive: all other assays above

C=C[C@@]1(C)CC(=O)[C@]2(O)[C@@]3(C)[C@@H](O)CCC(C)(C)[C@@H]3[C@H](O)[C@H](OC(C)=O)[C@@]2(C)O1
not listed: [15] | [17] | [18] | [19] | [20]
inactive: all other assays above

C[N+]1(C)CCC(=C(c2ccccc2)c2ccccc2)CC1
not listed: [17] | [18] | [19] | [20]
inactive: all other assays above

CC(C)(C)NC[C@H](O)COc1nsnc1N1CCOCC1
inactive: all assays above

O=C(O)c1ccc(S(=O)(=O)N(Cl)Cl)cc1
not listed: [13] | [17] | [18] | [19] | [20]
inactive: all other assays above

NC(N)=NCc1cccc(I)c1
inactive: [17] | [19] | [20]

CCCCC(CC)COC(=O)c1ccc(N(C)C)cc1 (configuration not stated)
not listed: [17] | [18] | [19] | [20]
inactive: all other assays above

CCCCCCCCCCCCCC(=O)OC(C)C
not listed: [13] | [17] | [18] | [19] | [20]
inactive: all other assays above

CC(C)Nc1cccnc1N1CCN(C(=O)c2cc3cc(NS(C)(=O)=O)ccc3[nH]2)CC1
not listed: [15] | [17] | [18] | [19] | [20]
inactive: all other assays above

CCCCNC(=O)NS(=O)(=O)c1ccc(N)cc1
not listed: [15] | [17] | [18] | [19] | [20]
inactive: all other assays above

CN(CCCN1c2ccccc2CCc2ccccc21)CC(=O)c1ccc(Cl)cc1
not listed: [13] | [15] | [17] | [18] | [19] | [20]
inactive: all other assays above

FC1(F)C(F)(F)C(F)(F)C2(F)C(F)(F)C(F)(F)C(F)(F)C(F)(F)C2(F)C1(F)F (configuration not stated)
not listed: [15] | [17] | [18] | [19] | [20]
inactive: all other assays above
